# Assay results: PubChem BioAssay AID624354 (Sanford-Burnham Center for Chemical Genomics, 2012)
# Screen size: about 360,000 compounds; about 3,800 (1.1%) were called active. The entries come from a sample that favours actives as a whole. Unmarked numbers belong to inactive results.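 The calls were made as follows: active = compounds causing at least 50% loss of cell viability in the single-dose screen, relative to plate controls; inactive = the rest.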
# Test: viability loss with TRAIL in NB7+C8 cells, primary screen, TRAIL sensitizer project, cell-based, ATPlite luminescence (AID 624354)
# Conditions: at 10 µM, stronger effect = higher value
row,SMILES,"inhibition (viability loss, TRAIL sensitization)"
1,O=C(NNS(=O)(=O)c1ccc([N+](=O)[O-])cc1)C1CCCCC1,-2.99%
2,COc1ccc(NC(=O)/C(Cl)=C(/Cl)S(=O)Cc2ccc(C)cc2)cn1 (stereo not given),95.5% (active)
3,COc1cccc(C(=O)NNC(=O)/C=C/c2ccccc2)c1,-32%
4,CCOc1ccc2cc(C#N)c(SCC(=O)OC)nc2c1,51.7% (active)
5,Cc1ccc(S(=O)(=O)N2CCC3(CC2)OCCO3)c(C)c1,1.61%
6,COC(=O)C[C@@H]1C=C[C@@H](NS(=O)(=O)c2cccc(OC)c2)[C@@H](CO)O1,4.54%
7,CCCc1cc(C(=O)Nc2ccc(C(=O)OC)cc2)cs1,-5.01%
8,O=C(O)c1cc(S(=O)(=O)N(Cc2ccccc2)c2ccccc2)ccc1Cl,-9.38%
9,Cc1cc(Cl)c2oc(C(=O)N3CCC(O)(c4ccccc4)CC3)c(C)c2c1,12.6%
10,CCOC(=O)c1c(C)oc(C)c(C(=O)OCC)c1=O,-19.5%
11,C=CCn1cc(Cl)cc(C(=O)Nc2ccccc2)c1=O,6.15%
12,CS(=O)(=O)c1cccc(-c2ccc3nncn3c2)c1,1.26%
13,C[C@H](NC(=O)C1CC(=O)N(c2ccc3c(c2)OCCO3)C1)C(=O)N1CCC(C(=O)O)CC1 (stereo not given in full),-9.83%
14,O=C(N/N=C/c1cc([N+](=O)[O-])ccc1O)/C(=C\c1cccs1)NC(=O)c1ccccc1,41.5%
15,O=C(NCCO)C(=O)NCC(c1ccc2c(c1)OCO2)N1CCN(c2ccc(F)cc2)CC1 (stereo not given),-13%
16,OCCCNC(c1ccccc1)c1ccc(O)cc1 (stereo not given),20.3%
17,O=C(CN1CCc2cc3c(cc2C1)OCCCO3)Nc1ccccc1,-22%
18,COc1ccccc1C(=O)NCCC(=O)N(C)Cc1cccnc1,10.4%
19,CCOC(=O)c1[nH]c(C)c(C(=O)OCC(=O)N2c3ccccc3CC2C)c1C (stereo not given),6.75%
20,COc1ccc(N(C(=O)c2ccc(C)cc2)S(=O)(=O)c2cccs2)cc1,-2.28%
21,Cc1ccc(-n2cc3ccc([N+](=O)[O-])cc3n2)cc1,25.5%
22,CCN(CC)CCNC(=O)C1c2ccccc2C(=O)N(C)C1c1cn(C)c2ccccc12 (stereo not given),14.1%
23,Cc1cccc(/C(N)=N/OC(=O)c2ccccc2Cl)c1,60.5% (active)

row,SMILES,"inhibition (viability loss, TRAIL sensitization)"
1,CCC1(C)Cc2c(sc3nnn(CC(=O)Nc4ccc(Cl)cc4)c(=O)c23)CO1 (stereo not given),-1.52%
2,Cc1c(O)c(C)c2c(c1O)C(=O)C[C@@H](c1ccccc1)O2,18.2%
3,CNC(=S)N1N=C(c2ccccc2)CC1c1ccc(Br)cc1 (stereo not given),79.2% (active)
4,COc1ccc(OC)c(NC(=O)CSc2nc(N)c(-c3ccccc3)c(=O)[nH]2)c1,-16.4%
5,O=C(NC1=CC(=O)c2ccccc2C1=O)c1ccccc1,94.6% (active)
6,O=C(Nc1nnc(-c2ccc(F)cc2)s1)c1c(F)cccc1Cl,1.33%
7,Cc1ccc(CS(=O)(=O)c2ncc(Cl)c(C(=O)Nc3nnc(C)s3)n2)cc1,96.7% (active)
8,Cc1ccc(NC(=O)N2CCC(C(=O)NCc3ccc(F)cc3)CC2)cc1,1.96%
9,Cc1cc(Cl)c(S(=O)(=O)Nc2ccc3c(c2)OCCO3)cc1OCC(N)=O,1.34%
10,COc1ccc(C(N)c2csc(NC(=O)Nc3cccc(C(F)(F)F)c3)n2)cc1 (stereo not given),25.4%
11,Cc1cc(C)cc(NC(=O)CSc2ccccc2)c1,-3.71%
12,CC(=O)Nc1ccc(SCC(=O)NC(=O)c2ccc(Cl)cc2)cc1,-7.06%
13,CCOC(=O)C1CCN(C(=O)Cn2nc(C)c3c(C)n(-c4ccccc4)nc3c2=O)CC1,-20.8%
14,Cc1ccc(S(=O)(=O)N(C)CC(=O)N2CCc3ccccc32)cc1,-3.97%
15,CCOC(=O)C1=C(c2ccccc2)N=C2SCC(=O)N2C1c1ccc(O)c(OC)c1 (stereo not given),-13.7%
16,COc1cccc(NC(=O)COC(=O)c2ccc3ccccc3n2)c1,-11.3%
17,COc1ccc(C(=O)NC(C)c2nccs2)cc1OC1CCN(C(C)C)CC1 (stereo not given),-24.4%
18,Cc1ccc(NC(=O)CCOc2ccccc2)cc1S(=O)(=O)Nc1ccccc1Cl,5.58%
19,O=[N+]([O-])c1ccc(N=NNc2ccc([N+](=O)[O-])cc2)cc1,13.8%
20,Cc1cc(/C=C2/C(=N)N3C(=NC2=O)SN=C3S(C)(=O)=O)c(C)n1-c1ccccc1,72.2% (active)
21,CN(Cc1ccccc1)S(=O)(=O)c1nnc(NC(=O)c2ccccc2F)s1,-10.5%
22,Cc1cccc(N(Cc2ccccc2)C(=O)c2cc(S(=O)(=O)N3CCOCC3)ccc2F)c1,19.9%
